# HIF act – HIF pathway transcriptional activation; U2OS HRE-luciferase reporter, luminescence; normalized: DMSO 0%, desferrioxamine 100%; activation, % at 7.5 µM (by protocol); 0.32% of 300,000 active;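 active = mean activation of at least 10% of the iron chelator positive control signal, with at least half of replicates also reaching 10%; inconclusive = mean and replicate majority disagree about reaching 10%; inactive = mean and most replicates under 10%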
# Platelet DG rel – platelet dense granule release activity | human platelet-rich plasma, SFLLRN dense granule ATP release, luminescence | inhibition, %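 (compounds screened at 7.5 µM in platelet-rich plasma)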 | 0.22% of 300,000 active;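 active = mean replicate score, as percent of positive control, at or above 50; inconclusive = mean below 50 but at least one replicate at or above 50; inactive = mean and every replicate below 50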
# VLA-4 inh – inhibition in a human VLA-4 binding assay | P13612 | VLA-4 expressing cells, ligand binding flow cytometry | AID 2557 | 0.2% of 330,000 active | inhibition, % (about 7 µM as worked out from the volumes in the protocol); in the data active = inhibition above about 50%
# Target sequence (P13612 whole entry, looked up): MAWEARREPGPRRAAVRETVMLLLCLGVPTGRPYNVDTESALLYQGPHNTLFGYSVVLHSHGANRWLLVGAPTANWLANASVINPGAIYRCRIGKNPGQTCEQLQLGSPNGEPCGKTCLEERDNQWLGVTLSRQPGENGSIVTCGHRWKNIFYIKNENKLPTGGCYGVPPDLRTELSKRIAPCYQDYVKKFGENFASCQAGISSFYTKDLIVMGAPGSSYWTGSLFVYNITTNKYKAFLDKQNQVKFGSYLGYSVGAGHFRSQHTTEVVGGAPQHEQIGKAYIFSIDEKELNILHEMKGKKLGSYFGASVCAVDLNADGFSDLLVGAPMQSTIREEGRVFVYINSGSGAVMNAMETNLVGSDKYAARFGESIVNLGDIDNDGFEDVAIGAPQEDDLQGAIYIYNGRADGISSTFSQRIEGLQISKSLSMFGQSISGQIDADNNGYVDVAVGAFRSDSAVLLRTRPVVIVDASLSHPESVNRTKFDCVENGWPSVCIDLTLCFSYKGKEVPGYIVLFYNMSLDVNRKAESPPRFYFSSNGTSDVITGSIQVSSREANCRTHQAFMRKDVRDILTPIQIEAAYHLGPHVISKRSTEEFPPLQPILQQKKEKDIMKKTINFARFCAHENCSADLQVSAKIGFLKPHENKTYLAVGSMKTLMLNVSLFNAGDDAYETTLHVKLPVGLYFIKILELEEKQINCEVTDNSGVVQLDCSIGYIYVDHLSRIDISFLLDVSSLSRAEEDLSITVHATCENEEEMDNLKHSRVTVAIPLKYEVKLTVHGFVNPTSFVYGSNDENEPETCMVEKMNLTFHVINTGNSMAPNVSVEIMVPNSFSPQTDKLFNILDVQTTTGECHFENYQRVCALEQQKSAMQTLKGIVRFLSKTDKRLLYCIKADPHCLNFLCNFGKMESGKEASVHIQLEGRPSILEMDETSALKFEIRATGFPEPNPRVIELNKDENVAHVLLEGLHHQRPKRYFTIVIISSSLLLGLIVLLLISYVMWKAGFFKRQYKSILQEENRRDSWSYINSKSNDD
# CHT block – inhibits the human high affinity choline transporter; Q9GZV3; CHT-expressing cells, membrane potential dye, choline response; hits give low values; B-score at 10 µM; 0.86% of 310,000 active;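 active = B-score over 3 SD under the library average, and starting fluorescence ratio not unusually high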;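 note: choline stimulus applied at its EC90 after an EC20 pre-addition; B-score computed on integrated fluorescence ratio after choline addition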
# CHT PAM – allosterically activates the human high affinity choline transporter; Q9GZV3; CHT-expressing cells, membrane potential dye, choline EC20; hits give high values; LV-AA mutant CHT in HEK293 cells; B-score at 10 µM; 0.49% of 310,000 active; AID 488977;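 active = initial fluorescence not abnormally high and integrated response B-score, plate-corrected, over 3 SD above library mean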
# AI-2 QS modul – Vibrio harveyi AI-2 quorum sensing modulation | Vibrio harveyi JMH597 AI-2 luminescence/OD600 ratio, 9 h; hits give low values; strain lacks LuxN and CqsS sensors; 0 = neutral-control median | activity change, % at 7.5 µM | 0.4% of 300,000 active | AID 2094; in the data active = activity change below about -75%, passing the limit was not always enough; inconclusive = no clear call, values can overlap the other calls;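 note: luminescence divided by OD600 gain over 9 h not by final OD600 alone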
# JMH597 growth – retest: inhibitors of Vibrio harveyi JMH597 growth. AID 2726. OD600 absorbance, 9 h; lacks LuxN and CqsS sensors. 1% of 750 active. growth inhibition, % at 7.5 µM. shares compounds with AI-2 QS modul;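 active = every replicate shows growth inhibition above 50%; inconclusive = at least half, but not all, replicates pass that cutoff; inactive = fewer than half of replicates pass it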
# BB721 const-QS lum – retest counter-screen: BB721 constitutive quorum sensing luminescence decrease; shares compounds with AI-2 QS modul; Vibrio harveyi BB721 luminescence, 9 h; inhibition, % at 7.5 µM; 95% of 750 active; AID 2727;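 active = inhibition above about 80% in every replicate, not just on average, limit read from the data; inconclusive = at least half of replicates past the limit, but not all; inactive = fewer than half of replicates past the limit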
# BB721 growth – retest: blocks Vibrio harveyi BB721 growth. AID 2728. shares compounds with AI-2 QS modul. OD600 absorbance, 9 h. 3% of 750 active. growth inhibition, % at 7.5 µM;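 active = every replicate shows growth inhibition above 50%; inconclusive = at least half but not all replicates above 50% inhibition; inactive = under half of replicates above 50% inhibition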
# AI-2 QS JMH597 – Vibrio harveyi AI-2 signaling luminescence modulation – JMH597 strain, confirmation; shares compounds with AI-2 QS modul; inhibition, % at 7.5 µM; Vibrio harveyi JMH597 AI-2 quorum sensing luminescence, 9 h; luxN and CqsS knockout, AI-2 only; 97% of 750 active;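 active = every replicate shows more than 75% inhibition of signal versus neutral control wells; inconclusive = half to three quarters of replicates exceed 75% inhibition; inactive = fewer than half of replicates exceed 75% inhibition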
# A number is an active result; - = inactive; ? = inconclusive; . = no result given. Most compounds without a hit are left out; they make up all but 2.2% or so of the library.
SMILES,HIF act,Platelet DG rel,VLA-4 inh,CHT block,CHT PAM,AI-2 QS modul,JMH597 growth,BB721 const-QS lum,BB721 growth,AI-2 QS JMH597
CNC(=S)N1N=C(c2ccc(C)cc2)CC1c1ccc(N(C)C)cc1 (centres undefined),-,-,-,-,-,-,.,.,.,.
Oc1ccc(Br)cc1CNc1cnc2ccccc2c1,-,-,-,-,-,-97,-,99,-,100
Cc1cccc(-c2noc(C(C)NC(=O)c3ccco3)n2)c1 (centres undefined),-,-,-,-,-,-,.,.,.,.
O=[N+]([O-])c1ccc(NCCCNS(=O)(=O)c2ccccc2)cc1,-,-,-,-,-,?,-,97,-,97
Cc1ccc(Cn2cc(-c3ccccc3)nn2)cc1,-,-,-,-,-,-95,-,98,-,99
O=C(CCl)NN1C(=O)NC(c2ccccc2)(c2ccccc2)C1=O,-,-,-,-,-,-95,-,98,-,98
COc1ccc(NC(=O)Cn2nc(C)c3ccccc3c2=O)cc1,-,-,-,-,-,-92,-,97,-,98
O=C(NCCCN1CCOCC1)c1cc(-c2ccccc2)nc2ccccc12,-,-,-,-,-,-,.,.,.,.
CC(=O)Nc1ccc(C(=O)OCc2ccc(Cl)cc2)cc1,-,-,-,-,-,-91,-,97,58,96
Cc1ccccc1-c1ccc(=O)n(CC(=O)Nc2ccc(S(=O)(=O)N(C)C)cc2)n1,-,-,-,-,-,-87,-,93,-,96
O=C(COC(=O)c1cccs1)Nc1cccc(Cl)c1,.,.,-,.,.,.,.,.,.,.
Cc1c(C#N)c(NC(=O)CCl)n(Cc2ccccc2)c1C,-,-,-,-,-,-,.,.,.,.
Cc1ccc(S(=O)(=O)NC(=O)NCc2ccc(Cl)cc2)cc1,-,-,-,-,-,-,.,.,.,.
COC(=O)c1cc(C(=O)N2CCN(c3cccc(C)c3C)CC2)cc([N+](=O)[O-])c1,-,-,-,-,-,-,.,.,.,.
O=C(Cc1ccccc1F)Nc1ccc(SC(F)F)cc1,-,-,-,-,-,-83,-,94,-,94
O=C(CO/N=C/c1ccc2c(c1)OCO2)Nc1cccc(Br)c1,-,-,-,-,-,-89,-,98,-,98
Cc1cccc2nc(CSc3ncccc3C(=O)O)cn12,-,-,-,-,-,-,.,.,.,.
CC(C)=CC(=O)Nc1ccc(OCc2ccccc2)cc1,-,-,-,-,-,-83,-,94,-,96
N=c1c(C(=O)NCc2ccc(F)cc2)cc2c(=O)n3ccccc3nc2n1Cc1cccnc1,-,-,-,-,-,-,.,.,.,.
O=C(OCC(=O)N1CCCc2ccccc21)c1ccc(Cl)nc1,-,-,-,-,-,-,.,.,.,.
O=C(O)c1ccccc1Nc1cc(Cl)c2nonc2c1[N+](=O)[O-],-,-,-,-,-,-,.,.,.,.
Cc1ccc(/C([O-])=C(/C(=S)NCCN2CCOCC2)[n+]2ccccc2)cc1[N+](=O)[O-],-,-,-,-,-,-,.,.,.,.
CCNC(=S)NNC(=O)c1cc(-c2cccc(C)c2)nc2ccccc12,-,-,-,-,-,-,.,.,.,.
O=C(COc1ncnc2ccccc12)Nc1ccc(Cl)c([N+](=O)[O-])c1,-,-,-,-,-,-97,-,100,-,100
COc1ccccc1C(=O)NC(CCSC)C(=O)OC(C)C(=O)NC1CC1 (centres undefined),-,-,-,-,-,-,.,.,.,.
SMILES,HIF act,Platelet DG rel,VLA-4 inh,CHT block,CHT PAM,AI-2 QS modul,JMH597 growth,BB721 const-QS lum,BB721 growth,AI-2 QS JMH597
CCc1nnc(NC(=O)CSc2ccc(-c3ccco3)nn2)s1,-,-,-,-,-,-83,-,94,-,96
COc1ccc(C2=Nn3c(nnc3-c3ccccn3)SC2)cc1OC,-,-,-,-,-,-,.,.,.,.
COc1ccc(NC(=O)CCCn2cnc3ccccc3c2=O)c(OC)c1,-,-,-,-,-,-,.,.,.,.
O=C(/C=C/c1cccc(F)c1)NCc1ccc2c(c1)OCO2,-,-,-,-,-,-88,-,96,-,97
Cc1ccc2nc(N3CCN(c4ccccc4)CC3)c(C=O)c(=O)n2c1,-,-,-,-,-,-,.,.,.,.
CC1(c2ccccc2)NC(=O)N(CC(=O)Nc2cccc(C#N)c2)C1=O (centres undefined),-,-,-,-,-,-95,-,97,-,98
Oc1ccccc1Oc1ncc(Br)c(N2CCOCC2)n1,-,-,-,-,-,-,.,.,.,.
Cc1ccccc1-c1nnc(SCc2ccccc2)o1,-,-,-,-,-,-96,-,99,-,99
CC(O)Cn1c(N2CCCC2)nc2c1c(=O)[nH]c(=O)n2C (centres undefined),-,-,-,-,-,-,.,.,.,.
CC(=O)Nc1ccc(C(=O)OCc2ccc(F)cc2)cc1,-,-,-,-,-,-83,-,93,-,92
CC1Cn2c(nc(=O)c3c2NCN(CCc2ccccc2)C3)S1 (centres undefined),-,-,-,-,-,.,.,.,.,.
O=[N+]([O-])c1cccc(-c2c[n+]3c(n2-c2ccccc2)SCC3)c1,.,.,-,-,-,-,.,.,.,.
O=C(c1cc(-c2ccc(O)cc2)on1)N1CCCCCC1,-,-,-,-,-,-78,-,93,-,96
CN(Cc1cccc(F)c1)CC(O)COCc1ccccc1Cl (centres undefined),-,-,-,-,-,-,.,.,.,.
O=c1c(-c2nn[nH]n2)coc2ccc(Cl)cc12,-,-,-,-,-,-,.,.,.,.
CSc1ncccc1C(=O)NC1CC(C)(C)Cc2c1cnn2-c1ccccc1C (centres undefined),-,-,-,-,-,-,.,.,.,.
O=C(Nc1ccc(Nc2ccccc2)cc1)c1ccccc1,-,-,-,-,-,-91,-,95,-,96
COC(=O)c1ccc(Cl)c(NC(=O)c2cccc([N+](=O)[O-])c2C)c1,-,-,-,-,-,-,.,.,.,.
O=C(CNC(=O)c1ccccc1Br)N/N=C/c1ccccc1O,-,-,-,-,-,-,.,.,.,.
O=C(Nc1ccc(Oc2cccc3ccccc23)cc1)c1ccco1,-,-,-,-,-,-88,-,95,-,93
COc1ccc(NC(=O)c2cc(-c3ccccc3)nc3c2cnn3C(C)C)c(OC)c1,.,.,-,.,.,.,.,.,.,.
CC(C)(C)c1ccc(OCC(O)CN2CCc3ccccc3C2)cc1 (centres undefined),-,-,-,-,-,-82,-,81,-,88
CCN(CC)C(=O)c1sc(NC(=O)c2ccc(Br)o2)c(C(=O)OC)c1C,-,-,-,-,-,-,.,.,.,.
CC(C)Cc1ccc(S(=O)(=O)Nc2ccccn2)cc1,-,-,-,-,-,-93,-,98,-,100
CC(=O)Nc1ccc(S(=O)(=O)Nc2ccc3c(c2)OCCO3)cc1Cl,-,-,-,-,-,-97,-,99,-,100

# Bioassay records deposited in PubChem BioAssay by several laboratories.
